Pol eta inh-1: qHTS for Inhibitors of Polymerase Eta; DNA polymerase eta (Homo sapiens), Q9Y253; recombinant Pol eta, fluorescent DNA replication assay; Potency, µM (top dose mostly 114 µM), most hits filed as inhibitors; hit rate 1.2% among 390,000; AID 588591, 2011
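Pol eta (10 nM) was preincubated with compounds for 15 min at room temperature, after which fluorescent replication substrate (50 nM final) was added to start the reaction. Fluorescence was read kinetically at 0 and 10 min.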
FEN1 inh: qHTS Assay for the Inhibitors of Human Flap endonuclease 1 (FEN1); Recombinant FEN1 flap cleavage, fluorescence, 15 min; Potency, µM (series often up to 114 µM), hits mostly inhibitors; AID 588795, 2011; P39748; hit rate 0.35% among 390,000; further: nearly all actives have a fitted effect of over 65% in size
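Enzyme 10 nM, 15 min RT preincubation with compound; start with substrate 50 nM final; reads at 0 and 15 min; qHTS titration, four-parameter Hill fit.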
Pol kappa inh-1: qHTS for Inhibitors of Polymerase Kappa. DNA polymerase kappa (Homo sapiens), Q9UBT6. purified Pol kappa, fluorescent DNA synthesis assay, 10 min. Potency, µM (titrated, usually from 107 µM), hits mostly inhibitors. hit rate 0.53% among 400,000. AID 588579, 2011
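Fluorescent qHTS in 1536-well format: enzyme (10 nM) and compound sat 15 min at room temperature before 50 nM substrate (final) was added. Signal taken at 0 and 10 min; no-enzyme buffer wells were negative controls.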
PI5P4Ka inh: qHTS for Inhibitors of phosphatidylinositol 5-phosphate 4-kinase (PI5P4K); AID 652105, 2013; Phosphatidylinositol 5-phosphate 4-kinase type-2 alpha (Homo sapiens), P48426; max response, %; PI5P4Kalpha enzyme, ADP-Glo luminescence, 60 min; active compounds read low; hit rate 1.2% among 330,000; active means max response of -50% or lower; inconclusive means between -30% and -50%; inactive means -30% or higher; further: value at the top dose of about 77 µM
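Luminescence from ADP-Glo served as readout of PI5P4Kalpha activity in a qHTS format. Reaction: enzyme, substrate, compound, ATP at 5 microM final, 60 min at RT.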
Pol beta inh: qHTS Assay for Inhibitors of DNA Polymerase Beta; hit rate 1.3% among 340,000; Pol beta primer extension/strand displacement, fluorescence kinetic; Potency, µM (highest dose often 114 µM), most hits filed as inhibitors; P06746; AID 485314, 2010
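Kinetic readout of DNA synthesis with strand displacement by Pol beta. Compound and 10 nM enzyme sit 15 min at room temperature; 50 nM substrate starts the reaction, read immediately and at 10 min.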
Pol iota inh: qHTS for Inhibitors of Polymerase Iota | hit rate 1% among 390,000 | AID 588590, 2011 | Pol iota fluorescent replication assay, 10 min | DNA polymerase iota (Homo sapiens), Q9UNA4 | Potency, µM (highest dose often 115 µM), hits mostly inhibitors
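Fluorescent replication assay read twice, at 0 min and 10 min after adding 50 nM (final) substrate. Enzyme (10 nM) and compounds were first incubated 15 min at room temperature; enzyme-free buffer wells were negative controls.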
POLI cherry-pick: qHTS for Inhibitors of Polymerase Iota: Confirmatory Assay for Cherry-picked Compounds; shares compounds with Pol kappa inh-1; hit rate 77% among 1,500; Potency, µM, most hits filed as inhibitors; Pol iota primer extension, TAMRA/BHQ fluorescence
Pol kappa inh-2: qHTS for Inhibitors of Polymerase Kappa: Confirmatory Assay for Cherry-picked Compounds | Potency, µM, usual class: inhibitors | purified Pol-kappa, fluorescent strand-displacement substrate | hit rate 76% among 920 | shares compounds with Pol eta inh-1
Pol eta inh-2: qHTS for Inhibitors of Polymerase Eta: Confirmatory Assay for Cherry-picked Compounds; Pol eta primer extension, TAMRA/BHQ fluorescence, 10 min; Potency, µM, most hits filed as inhibitors; hit rate 64% among 2,600; shares compounds with Pol eta inh-1
Large screens that a line does not name were inactive (follow-up assays come after a bar, where shown). Rows were chosen to be rich in hits. Some 2.8% of all compounds tested hit in one or more screens of this group. Unless noted, the call rests on the fitted dose curve; in most records, active means well fitted curve in the direction sought with a large enough effect; inconclusive means small, poorly fitted or top-dose-only effect, or another doubt; inactive means no such curve, though single readings can be large; an effect the other way counts as inactive or inconclusive.

Cc1cccc(N2C(=O)/C(=C/c3ccc(CN(CCC#N)S(C)(=O)=O)o3)C(=O)NC2=S)c1	Pol eta inh-1 6.3µM, FEN1 inh inconclusive, Pol kappa inh-1 22µM, PI5P4Ka inh -56, Pol beta inh 20µM, Pol iota inh 8.9µM | POLI cherry-pick 67 | Pol kappa inh-2 11 | Pol eta inh-2 inconclusive
C=C1C(=O)O[C@@H]2C[C@@H](C)[C@@H]3C=CC(=O)[C@@]3(C)[C@@H](OC(=O)CC(=O)O[C@H]3[C@@H]4C(=C)C(=O)O[C@@H]4C[C@@H](C)[C@@H]4C=CC(=O)[C@]43C)[C@H]12	Pol eta inh-1 7.9µM, FEN1 inh inconclusive, Pol kappa inh-1 35µM, PI5P4Ka inh -66, Pol beta inh 20µM, Pol iota inh 4.5µM | POLI cherry-pick 19 | Pol eta inh-2 17
CCOC(=O)Cn1c(-c2ccccc2)ccc(C#N)c1=O	none
CNc1ccc2oc(C[C@@H]3OC4(CC[C@@H]3C)O[C@H]([C@@H](C)C(=O)c3ccc[nH]3)[C@H](C)C[C@H]4C)nc2c1C(=O)O (some centres undefined)	none (no result: Pol eta inh-1, FEN1 inh, PI5P4Ka inh, Pol beta inh, Pol iota inh)
Cc1cc(/C=C2\C(=O)NC(=O)N(Cc3ccccc3Cl)C2=O)c(C)n1-c1ccc(C(=O)O)cc1	Pol eta inh-1 10µM, Pol kappa inh-1 50µM, PI5P4Ka inh -52, Pol beta inh 16µM, Pol iota inh 8.9µM | POLI cherry-pick 21 | Pol eta inh-2 24
Cc1ccc(-n2c(C)cc(/C=C3/C(=O)NC(=O)N(C)C3=O)c2C)cc1	Pol iota inh inconclusive
Cc1cc(/C=C2\C(=O)NC(=O)N(Cc3ccco3)C2=O)c(C)n1-c1ccc(C(=O)O)cc1	Pol eta inh-1 18µM, Pol kappa inh-1 inconclusive, PI5P4Ka inh inconclusive, Pol beta inh inconclusive, Pol iota inh 18µM | POLI cherry-pick 19 | Pol eta inh-2 27
C(=C\c1ccccc1)/CN1CCN(CCOC(c2ccccc2)c2ccccc2)CC1	none (no result: Pol eta inh-1, FEN1 inh, PI5P4Ka inh, Pol beta inh, Pol iota inh)
Cc1ccc(N2C(=O)NC(=O)/C(=C/c3ccc(-c4ccc(C(=O)O)c(Cl)c4)o3)C2=O)cc1	Pol eta inh-1 8.9µM, FEN1 inh inconclusive, PI5P4Ka inh inconclusive, Pol beta inh 14µM, Pol iota inh 20µM | POLI cherry-pick inconclusive | Pol eta inh-2 30
C=C1C(=O)O[C@H]2C[C@@H](C)[C@@H]3C=CC(=O)[C@@]3(C)C[C@H]12	Pol iota inh inconclusive
Cn1nc(-c2ccccc2)nc2c(=O)n(C)c(=O)nc1-2	none (no result: Pol eta inh-1, PI5P4Ka inh, Pol beta inh)
CCC(Oc1ccccc1OC)C(=O)Nc1ccc2c(c1)OCCO2 (centres undefined)	none
Cn1cccc1/C=C1\C(=O)NC(=O)N(Cc2ccco2)C1=O	Pol eta inh-1 10µM, FEN1 inh inconclusive, Pol kappa inh-1 22µM, PI5P4Ka inh -80, Pol beta inh 14µM, Pol iota inh 7.9µM | POLI cherry-pick 17 | Pol eta inh-2 17
c1ccc(N2CC[C@@]3(CCCNC3)C2)cc1	none (no result: Pol eta inh-1, FEN1 inh, PI5P4Ka inh, Pol beta inh, Pol iota inh)
Cc1ccc(N2C(=O)NC(=O)/C(=C/c3ccc(OC(=O)c4cccs4)cc3)C2=O)cc1	none (no result: PI5P4Ka inh)
COCCN1C(=O)NC(=O)/C(=C\c2ccc(Br)cc2)C1=O	FEN1 inh inconclusive, PI5P4Ka inh inconclusive

From PubChem
